Measurements from PubChem BioAssay.
Activity calls are given as the source filed them. Unless noted, the rule behind the calls is not given here.

Experiments:
[1] = tested on: Wnt5a (protein binding on small-molecule microarray); assay: small molecules binding Wnt5a protein – biophysical, small-molecule microarray, 635/667 nm fluorescence, primary screen (AID 1142); settings: 635 nm fluorescence, higher = more signal;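 note: fluorescence read at 667 nm with signal to noise per printed feature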
[2] = ATP-based viability of Huh7 replicon cells – cell-based, CellTiter-Glo luminescence, basal, 48 h, cytotoxicity control for HCV replication inhibitor project, primary screen (AID 1143); settings: higher = more signal, called active from +8 up or from −8 down;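 note: Huh7 hepatoma cells carrying a hepatitis C replication reporter with no stimulus; test concentration not given here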
[3] = Pseudomonas biofilm growth suppression – PAO1 strain, BacTiter-Glo luminescence, LB-PBS, primary screen (AID 1144); settings: P. aeruginosa PAO1 biofilm, 12 h, higher = more signal
[4] = basal CRE-LacZ reporter activity in PC12 – cell-based, unstimulated, primary screen (AID 1145); settings: no forskolin, luminescence, 4.5 h, higher = more signal, called active from +8 up or from −8 down
[5] = forskolin-driven CRE-LacZ activity in PC12 – cell-based, CRE-LacZ reporter, forskolin-stimulated, primary screen (AID 1146); settings: luminescence, 4.5 h, higher = more signal, called active from +8 up or from −8 down;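 note: PC12 cells with 6xCRE LacZ reporter stimulated by forskolin 10 µM; beta-galactosidase reporter signal reflecting CREB driven transcription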
[6] = target: Streptavidin (Streptomyces avidinii) (UniProt P22629); assay: compounds binding control protein streptavidin – biophysical, small-molecule microarray, 635/667 nm fluorescence, artefact control for SMM compound annotation, primary screen (AID 1147); settings: higher = more signal;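 note: signal reflects streptavidin binding to arrayed compounds as a control protein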
Streptavidin (Streptomyces avidinii), sequence (P22629 whole entry, looked up): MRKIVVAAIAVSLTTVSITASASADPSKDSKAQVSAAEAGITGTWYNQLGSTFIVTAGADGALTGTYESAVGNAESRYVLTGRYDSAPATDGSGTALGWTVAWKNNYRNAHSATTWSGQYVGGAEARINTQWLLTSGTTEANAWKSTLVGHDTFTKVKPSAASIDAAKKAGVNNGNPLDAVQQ

[7] = probe aInhba binding on compound microarray – biochemical, small-molecule microarray, 635/667 nm fluorescence, primary screen (AID 1148); settings: higher = more signal;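 note: score merges 667nm spot fluorescence with signal-to-noise for antibody binding to printed compounds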
Torsin-1A (Homo sapiens) [8] = target: Torsin-1A (Homo sapiens) (UniProt O14656); assay: TOR1A wild-type binding on microarray – cell lysate, small-molecule microarray, lysate, 635/667 nm, primary screen (AID 1149); settings: COS7 hTOR1A-WT lysate, 635 nm fluorescence, higher = more signal
Torsin-1A (Homo sapiens), sequence (O14656 whole entry, looked up): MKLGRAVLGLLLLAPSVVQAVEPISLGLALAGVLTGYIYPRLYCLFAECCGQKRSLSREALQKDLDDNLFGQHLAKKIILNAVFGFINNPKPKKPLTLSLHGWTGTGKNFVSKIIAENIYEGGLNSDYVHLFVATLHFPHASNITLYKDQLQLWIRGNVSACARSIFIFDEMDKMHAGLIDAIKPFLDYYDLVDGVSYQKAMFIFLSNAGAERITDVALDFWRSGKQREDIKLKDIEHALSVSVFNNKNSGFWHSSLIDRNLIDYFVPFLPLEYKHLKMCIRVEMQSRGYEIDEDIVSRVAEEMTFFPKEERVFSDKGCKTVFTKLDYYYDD

Torsin-1A (Homo sapiens) [9] = target: Torsin-1A (Homo sapiens) (UniProt O14656); assay: torsin A mutant lysate binding on microarrays – cell lysate, small-molecule microarray, COS7 lysate, 635/667 nm fluorescence, primary screen (AID 1150); settings: COS7 hTOR1A mutant lysate, 635 nm fluorescence, higher = more signal;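 note: score pools 667 nm emission and signal to noise measuring lysate protein binding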
[10] = tested on: Sonic hedgehog protein (Shh); assay: Sonic hedgehog microarray binding compounds – biochemical, small-molecule microarray, 635/667 nm fluorescence, primary screen (AID 1151); settings: 635 nm fluorescence, higher = more signal;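 note: Shh protein binding to compounds spotted on small-molecule microarray slides; score combines spot fluorescence intensity with signal-to-noise across triplicate slides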
[11] = optical density shifts of acrAB sulA E. coli – strain DRC41, OD650, 48 h, E. coli filamentation inducer project, primary screen (AID 1152); settings: higher = more signal, called active from +8 up or from −8 down;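 note: E. coli MC1000 strain DRC41 lacking acrAB efflux pump and sulA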
[12] = probe aLefty1 binding on compound microarray – biochemical, small-molecule microarray, 635/667 nm fluorescence, primary screen (AID 1153); settings: higher = more signal;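 note: score merges spot fluorescence with signal-to-noise ratio from the scanned slide images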
[13] = plasmodial surface anion channel blockers, osmotic lysis – cell-based, P. falciparum Indochina, OD700, 1 h, primary screen (AID 1154); settings: P. falciparum Indochina infected RBC osmotic lysis, higher = more signal, called active from +8 up or from −8 down
[14] = plasmodial surface anion channel blockers, osmotic lysis – cell-based, P. falciparum Indochina, OD700, 2 h, primary screen (AID 1155);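 note: lysis reports solute entry through the parasite surface anion channel PSAC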; settings: P. falciparum Indochina infected erythrocytes, higher = more signal, called active from +8 up or from −8 down
[15] = changes in parasitized red cell lysis, either direction – P. falciparum Indochina, OD700, 3 h, PSAC antagonist project, primary screen (AID 1156); settings: P. falciparum-infected erythrocytes, osmotic lysis, higher = more signal, called active from +8 up or from −8 down
[16] = plasmodial surface anion channel blockers, osmotic lysis – cell-based, P. falciparum Indochina, OD700, 18 h, primary screen (AID 1157); settings: P. falciparum Indochina infected erythrocytes, osmotic lysis OD700, 18 h; higher = more signal, called active from +8 up or from −8 down
[17] = S6 kinase pathway phospho-S6 level changes – cell-based, A549, cytoblot, luminescence, serum-stimulated, primary screen (AID 1158); settings: 5 h, higher = more signal;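 note: serum-stimulated A549 lung adenocarcinoma cells; signal is phosphorylated S6 detected by cytoblot immunostaining with HRP secondary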
[18] = target: NADPH oxidase 2 (Homo sapiens) (UniProt P04839); assay: compounds shifting NOX2 Amplex Red fluorescence – cell-based, HEK293-NOX2, PMA-stimulated, NOX inhibitor project, primary screen (AID 1159); settings: 45 min, higher = more signal, called active from +8 up or from −8 down; note: test concentration not given here
NADPH oxidase 2 (Homo sapiens), sequence (P04839 whole entry, looked up): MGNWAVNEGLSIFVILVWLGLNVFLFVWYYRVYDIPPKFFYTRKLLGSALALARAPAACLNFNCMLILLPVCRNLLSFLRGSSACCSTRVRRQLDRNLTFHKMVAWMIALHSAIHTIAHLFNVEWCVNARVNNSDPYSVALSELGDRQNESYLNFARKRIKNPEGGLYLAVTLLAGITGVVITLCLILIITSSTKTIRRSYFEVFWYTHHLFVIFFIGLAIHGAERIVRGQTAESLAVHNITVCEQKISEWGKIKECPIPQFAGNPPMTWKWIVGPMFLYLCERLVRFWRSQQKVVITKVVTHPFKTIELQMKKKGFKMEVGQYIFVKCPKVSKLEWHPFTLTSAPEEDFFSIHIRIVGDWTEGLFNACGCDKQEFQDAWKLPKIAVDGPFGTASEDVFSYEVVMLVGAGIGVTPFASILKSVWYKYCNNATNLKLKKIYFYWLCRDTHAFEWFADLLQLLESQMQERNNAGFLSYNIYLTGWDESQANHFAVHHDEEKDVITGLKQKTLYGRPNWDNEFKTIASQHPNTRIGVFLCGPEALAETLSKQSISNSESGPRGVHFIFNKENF

[19] = target: NADPH oxidase 4 (Homo sapiens) (UniProt Q9NPH5); assay: compounds shifting NOX4 Amplex Red fluorescence – cell-based, HEK293-NOX4, tetracycline-induced, NOX inhibitor project, primary screen (AID 1160); settings: HEK293-NOX4, Amplex Red H2O2 fluorescence, 45 min; higher = more signal, called active from +8 up or from −8 down
NADPH oxidase 4 (Homo sapiens), sequence (Q9NPH5 whole entry, looked up): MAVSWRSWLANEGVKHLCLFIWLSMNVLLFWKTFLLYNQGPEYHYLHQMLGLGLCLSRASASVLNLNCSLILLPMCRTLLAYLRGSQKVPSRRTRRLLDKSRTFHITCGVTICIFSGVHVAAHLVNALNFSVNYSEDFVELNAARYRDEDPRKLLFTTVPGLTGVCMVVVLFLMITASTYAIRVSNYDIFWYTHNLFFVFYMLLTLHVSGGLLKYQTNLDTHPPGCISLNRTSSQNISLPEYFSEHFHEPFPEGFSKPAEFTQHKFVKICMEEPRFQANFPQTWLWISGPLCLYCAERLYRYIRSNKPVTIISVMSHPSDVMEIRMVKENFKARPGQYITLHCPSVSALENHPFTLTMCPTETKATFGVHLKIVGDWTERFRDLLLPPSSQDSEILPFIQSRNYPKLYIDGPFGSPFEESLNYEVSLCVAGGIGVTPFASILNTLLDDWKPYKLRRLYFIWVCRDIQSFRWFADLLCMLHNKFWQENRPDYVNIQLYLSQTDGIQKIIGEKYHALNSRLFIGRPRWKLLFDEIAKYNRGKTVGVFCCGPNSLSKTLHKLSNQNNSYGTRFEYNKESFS

[20] = target: NADPH oxidase 5 (Homo sapiens) (UniProt Q96PH1); assay: compounds shifting NOX5 Amplex Red fluorescence – cell-based, HEK293-NOX5, NOX inhibitor project, primary screen (AID 1161); settings: HEK293-NOX5, ionomycin, 45 min, higher = more signal
NADPH oxidase 5 (Homo sapiens), sequence (Q96PH1 whole entry, looked up): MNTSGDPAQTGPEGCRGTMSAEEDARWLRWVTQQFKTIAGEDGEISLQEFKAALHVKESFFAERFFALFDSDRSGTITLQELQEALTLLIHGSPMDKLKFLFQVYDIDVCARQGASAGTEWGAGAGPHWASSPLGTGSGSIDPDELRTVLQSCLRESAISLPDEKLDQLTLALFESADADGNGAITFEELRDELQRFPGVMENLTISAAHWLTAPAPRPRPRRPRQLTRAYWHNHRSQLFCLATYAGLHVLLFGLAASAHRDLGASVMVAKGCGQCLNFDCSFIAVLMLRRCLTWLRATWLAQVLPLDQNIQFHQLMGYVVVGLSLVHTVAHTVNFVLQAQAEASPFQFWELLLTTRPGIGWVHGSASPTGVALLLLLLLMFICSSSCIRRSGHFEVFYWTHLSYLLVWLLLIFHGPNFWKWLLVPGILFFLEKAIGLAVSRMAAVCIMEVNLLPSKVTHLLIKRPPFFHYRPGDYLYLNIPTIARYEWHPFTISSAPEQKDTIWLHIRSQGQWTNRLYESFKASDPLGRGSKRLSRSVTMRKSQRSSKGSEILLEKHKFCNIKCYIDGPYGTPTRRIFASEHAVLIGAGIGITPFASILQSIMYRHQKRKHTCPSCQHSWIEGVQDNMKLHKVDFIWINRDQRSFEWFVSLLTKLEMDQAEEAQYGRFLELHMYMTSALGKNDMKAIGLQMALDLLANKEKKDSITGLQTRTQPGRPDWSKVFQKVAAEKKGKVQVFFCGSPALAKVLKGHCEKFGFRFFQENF

| SMILES | composite z-score [1] | z-score [2] | z-score [3] | z-score [4] | z-score [5] | composite z-score [6] | composite z-score [7] | composite z-score (Torsin-1A (Homo sapiens) [8]) | composite z-score (Torsin-1A (Homo sapiens) [9]) | composite z-score [10] | z-score [11] | composite z-score [12] | z-score [13] | z-score [14] | z-score [15] | z-score [16] | z-score [17] | z-score [18] | z-score [19] | z-score [20] |
| --- | --- | --- | --- | --- | --- | --- | --- | --- | --- | --- | --- | --- | --- | --- | --- | --- | --- | --- | --- | --- |
| COC(=O)C1(C)C=C2C(=C(c3ccccc3)C(=O)C2C)CN1 (stereo not given) | 0.0106 | -0.266 (inactive) | -0.426 (inactive) | 0.593 (inactive) | -0.0287 (inactive) | -0.153 | 0.12 | -0.366 | -0.367 | -0.593 | -1.47 (inactive) | 0.22 | 0.585 (inactive) | 0.196 (inactive) | 0.745 (inactive) | 0.543 (inactive) | -0.387 | 0.512 (inactive) | -2.49 (inactive) | -2.34 |
| CC(CCN1CCc2nc(-c3ccccc3)c(-c3ccccc3)cc2C1)=NOC[C@@H](C)[C@H](OCc1ccccc1)C(C)C | -0.492 | 0.232 (inactive) | -0.612 (inactive) | 2.07 (inactive) | -0.17 (inactive) | -0.717 | -0.261 | -2.11 | -1.21 | -0.819 | -0.268 (inactive) | -0.0464 | 1.43 (inactive) | 1.03 (inactive) | 1.21 (inactive) | 0.637 (inactive) | 0.116 | 0.837 (inactive) | -1.74 (inactive) | -0.578 |
| O=C1C[C@@H](O)[C@@H](O)[C@@H]2[C@@H]3C(=O)N(c4ccc(F)cc4F)C(=O)[C@@H]3CC[C@@H]12 | -0.0711 | 0.988 (inactive) | -0.356 (inactive) | 0.792 (inactive) | -0.0611 (inactive) | 0.254 | -0.0887 | 0.243 | 0.149 | 0.786 | -0.349 (inactive) | -0.101 | -0.571 (inactive) | -0.0709 (inactive) | -0.659 (inactive) | -0.408 (inactive) | -0.0159 | -2.64 (inactive) | 0.473 (inactive) | -0.457 |
| CC(CCN1CCc2nc(-c3ccccc3)c(-c3ccccc3)cc2C1)=NOC(C)CN1CCCCc2nc(C)c(C)cc21 (stereo not given) | 0.0802 | 0.168 (inactive) | -0.075 (inactive) | -0.147 (inactive) | 0.0715 (inactive) | 0.393 | -0.0195 | 0.319 | 0.278 | 0.569 | -0.934 (inactive) | -0.106 | 1.08 (inactive) | -0.198 (inactive) | 0.281 (inactive) | 0.343 (inactive) | -0.0953 | -0.839 (inactive) | 0.405 (inactive) | 0.108 |
| CCOc1ccc(N2C(=O)/C(=C/C=C/c3ccccc3OC)S(=O)(=O)C2c2cccc([N+](=O)[O-])c2)cc1 (stereo not given) | -0.0676 | -4.29 (inactive) | -1.57 (inactive) | 0.0026 (inactive) | -1.2 (inactive) | 0.27 | -0.0596 | 1.94 | 0.184 | 0.37 | 3.21 (inactive) | -0.0193 | 1.03 (inactive) | 0.282 (inactive) | -1.1 (inactive) | -1.04 (inactive) | 2.38 | 0.5 (inactive) | 0.389 (inactive) | 1.49 |
| C=COC[C@H]1CN2[C@@H](CC[C@@H](C)[C@@H]2c2ccc(Br)cc2)C(=O)O1 | 0.52 | -0.443 (inactive) | -1.13 (inactive) | 1.59 (inactive) | -0.212 (inactive) | -0.0488 | 0.027 | 0.594 | 0.0658 | 1.2 | -1.63 (inactive) | 0.0402 | -0.591 (inactive) | -2.06 (inactive) | -0.655 (inactive) | -1.99 (inactive) | 1.54 | -0.427 (inactive) | 0.102 (inactive) | 0.574 |
| CCc1cc2c(nc1CC)CCN(CCC(C)=NOC(C)CN1CCCc3nc(C)c(C)cc31)C2 (stereo not given) | 0.56 | -0.0844 (inactive) | -0.129 (inactive) | 1.14 (inactive) | 0.534 (inactive) | 0.854 | 0.341 | 1.31 | 0.748 | 1.35 | -1.97 (inactive) | 0.876 | 2.25 (inactive) | -0.0243 (inactive) | 0.0813 (inactive) | 0.146 (inactive) | -1.08 | -1.41 (inactive) | -0.293 (inactive) | -1.86 |
| C[C@@H](c1ccccc1)N1C(=O)[C@H]2[C@H]3[C@H](O)[C@H](O)CC(=NNC(=O)OCc4ccccc4)[C@H]3CC[C@H]2C1=O | 0.15 | -0.0242 (inactive) | 0.158 (inactive) | 0.423 (inactive) | -0.0874 (inactive) | 0.0456 | -0.317 | -0.184 | -0.289 | -0.108 | 0.645 (inactive) | 0.107 | 3.27 (inactive) | 1.03 (inactive) | 0.0197 (inactive) | 0.0072 (inactive) | 0.296 | 0.982 (inactive) | 1.08 (inactive) | 0.412 |
| Cc1cc2c(c(=O)o1)[C@H](O)[C@H]1O[C@H]1C2=O | -0.218 | -2.97 (inactive) | 1.6 (inactive) | -1.06 (inactive) | 2.18 (inactive) | 0.0061 | -0.209 | 0.284 | 0.46 | 1.5 | -0.743 (inactive) | -0.237 | -0.228 (inactive) | 0.496 (inactive) | 0.716 (inactive) | 0.0033 (inactive) | -0.573 | 1.67 (inactive) | -1.04 (inactive) | -1.39 |
